Data taken from PubChem BioAssay (NCATS).
Records with an inconclusive call do not appear. Activity calls are given as the source filed them. Calls follow the shape of the dose curve; as a rule, active = well fitted cell-killing curve with a large enough effect; inconclusive = small, poorly fitted or top-dose-only effect, or effect the other way; inactive = flat fitted curve, though single readings scatter.

How the values were obtained:
Assay in all cases: Primary qHTS to identify gynecologic anti-cancer compounds using libraries of approved drugs and bioactive compounds (AID 1345084); also: nearly all actives have a fitted effect of over 55% in size
[1] = test system: C33A; conditions: Gynecologic cancer cell panel viability, ATPlite luminescence, 48 h; series mostly up to 57.5 µM
How it was run: (§1)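 Cells, 1,000 per well, were allowed to settle for 16 h at 37 C before compound addition. Five concentrations were tested for 48 h, and viability was read by ATPlite luminescence after 15 min at room temperature.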

[2] = test system: CAOV3; conditions: Gynecologic cancer cell panel viability, ATPlite luminescence, 48 h; series mostly up to 57.5 µM
How it was run: as §1

[3] = test system: CASKI; conditions: Gynecologic cancer cell panel viability, ATPlite luminescence, 48 h; series mostly up to 57.5 µM
How it was run: as §1

[4] = test system: Es-2; conditions: Gynecologic cancer cell panel viability, ATPlite luminescence, 48 h; series mostly up to 57.5 µM
How it was run: as §1

[5] = test system: HeLa; conditions: Gynecologic cancer cell panel viability, ATPlite luminescence, 48 h; series mostly up to 57.5 µM
How it was run: as §1

[6] = test system: Hek293T; conditions: Gynecologic cancer cell panel viability, ATPlite luminescence, 48 h, control line for the selectivity index; series mostly up to 57.5 µM
How it was run: as §1

[7] = test system: JEG-3; conditions: Gynecologic cancer cell panel viability, ATPlite luminescence, 48 h; series mostly up to 57.5 µM
How it was run: as §1

[8] = test system: OV90; conditions: Gynecologic cancer cell panel viability, ATPlite luminescence, 48 h; series mostly up to 57.5 µM
How it was run: as §1

[9] = test system: PA-1; conditions: Gynecologic cancer cell panel viability, ATPlite luminescence, 48 h; series mostly up to 57.5 µM
How it was run: as §1
% is scaled to controls: 0 for no effect and ±100 for the full control effect.

CC(C)Nc1nc(Nc2ccccc2)nc(-c2ccccc2)n1
inactive: Potency [1] | Potency [2] | Potency [3] | Potency [4] | Potency [5] | Potency [6] | Potency [7] | Potency [8] | Potency [9]

Cc1cc(C)cc(-c2cnc3cc(Cl)c(-c4cccc(O)c4)cc3c2OCCCN)c1
inactive: Potency [1] | Potency [2] | Potency [3] | Potency [4] | Potency [5] | Potency [6] | Potency [7] | Potency [8] | Potency [9]

COc1c(C)cc(NC(=O)c2nn(Cc3ccc(F)cc3)c3c2CN(C(=O)c2ccc[nH]2)C[C@]3(C)C(N)=O)cc1C
inactive: activity change, negative = cytotoxicity [1] 12.3% [at 11.6 µM] | activity change, negative = cytotoxicity [2] -4.37% [at 11.6 µM] | activity change, negative = cytotoxicity [3] -0.257% [at 11.6 µM] | activity change, negative = cytotoxicity [4] 4.64% [at 11.6 µM] | activity change, negative = cytotoxicity [5] -7.03% [at 11.6 µM] | activity change, negative = cytotoxicity [6] 7.03% [at 11.6 µM] | activity change, negative = cytotoxicity [7] 1.95% [at 11.6 µM] | activity change, negative = cytotoxicity [8] 16.4% [at 11.6 µM] | activity change, negative = cytotoxicity [9] 15.5% [at 11.6 µM]

Nc1nc2c(s1)CCN(Cc1ccc(Cl)cc1)CC2
inactive: Potency [1] | Potency [2] | Potency [3] | Potency [4] | Potency [5] | Potency [6] | Potency [7] | Potency [8] | Potency [9]

CC(=O)O[C@@H]1[C@@H](O)[C@H](O[C@@H]2[C@@H](O)[C@@H](O)[C@H](O[C@H]3[C@H](O[C@H]4[C@H](O[C@H]5CC[C@@]6(C)C(CC[C@]7(C)C6CC=C6[C@@H]8CC(C)(C)CC[C@]8(C(=O)O)CC[C@]67C)[C@]5(C)CO)O[C@H](CO)[C@@H](O)[C@@H]4O)OC[C@@H](O)[C@@H]3O)O[C@H]2C)OC[C@H]1O (stereo partly drawn)
inactive: activity change, negative = cytotoxicity [1] -4.66% [at 11.6 µM] | activity change, negative = cytotoxicity [2] 10.9% [at 11.6 µM] | activity change, negative = cytotoxicity [3] 17% [at 11.6 µM] | activity change, negative = cytotoxicity [4] -1.31% [at 11.6 µM] | activity change, negative = cytotoxicity [5] 2.05% [at 11.6 µM] | activity change, negative = cytotoxicity [6] 1.05% [at 11.6 µM] | activity change, negative = cytotoxicity [7] 13.7% [at 11.6 µM] | activity change, negative = cytotoxicity [8] 10.1% [at 11.6 µM] | activity change, negative = cytotoxicity [9] -1.55% [at 11.6 µM]

CC(=O)OC[C@]12[C@H](OC(C)=O)[C@H](OC(=O)c3ccccc3)[C@@H]3[C@@H](OC(C)=O)[C@]1(OC3(C)C)[C@H](C)C[C@H](OC(C)=O)[C@@H]2OC(=O)c1ccccc1
inactive: Potency [1] | Potency [2] | Potency [3] | Potency [4] | Potency [5] | Potency [6] | Potency [7] | Potency [8] | Potency [9]

COc1c(C(C)C)c(O)c(O)c2c1C(OC)[C@H]1OC(=O)[C@@]23CCCC(C)(C)[C@H]13 (stereo partly drawn)
inactive: Potency [1] | Potency [2] | Potency [3] | Potency [4] | Potency [5] | Potency [6] | Potency [7] | Potency [8] | Potency [9]

CC(C)(CNC(=O)c1cccc(-c2noc(C(F)(F)F)n2)c1)c1coc(-c2ccccc2)n1
inactive: Potency [1] | Potency [2] | Potency [3] | Potency [4] | Potency [5] | Potency [6] | Potency [7] | Potency [8] | Potency [9]

CCc1c(Cl)c(O)c(Cl)c(O)c1C(=O)O[C@H]1[C@H](O)[C@H](OC)[C@H](OC/C2=C\C=C\C[C@H](O)/C(C)=C\[C@H](CC)[C@@H](O[C@@H]3OC(C)(C)[C@@H](OC(=O)C(C)C)[C@H](O)[C@@H]3O)/C(C)=C/C(C)=C/C[C@@H]([C@@H](C)O)OC2=O)O[C@@H]1C
inactive: Potency [1] | Potency [2] | Potency [3] | Potency [4] | Potency [5] | Potency [6] | Potency [7] | Potency [8] | Potency [9]

Cc1onc(-c2ccccc2)c1C(=O)N1CCN(c2ccc([N+](=O)[O-])cc2Cl)CC1
inactive: Potency [1] | Potency [2] | Potency [3] | Potency [4] | Potency [5] | Potency [6] | Potency [7] | Potency [8] | Potency [9]

NC(N)=N/N=C/c1ccccc1Cl
inactive: Potency [1] | Potency [2] | Potency [3] | Potency [4] | Potency [5] | Potency [6] | Potency [7] | Potency [8] | Potency [9]

CCOC(=O)N1CCC(CN(Cc2ccc(Cl)cc2)Cc2ccc([N+](=O)[O-])s2)C1 (stereo not drawn)
inactive: Potency [1] | Potency [2] | Potency [3] | Potency [4] | Potency [5] | Potency [6] | Potency [7] | Potency [8] | Potency [9]

C=C1C(=O)O[C@@H]2/C=C(\CO)CC/C=C(\CO)[C@H](OC(C)=O)C(OC(=O)C(C)CC)C12 (stereo partly drawn)
inactive: Potency [1] | Potency [2] | Potency [3] | Potency [4] | Potency [5] | Potency [6] | Potency [7] | Potency [8] | Potency [9]

Cn1ccc(NC(=O)c2cc(Oc3ccc(C(=O)N4CCC4)c(F)c3)c3c(c2)OC(C)(C)C3)n1
inactive: Potency [1] | Potency [2] | Potency [3] | Potency [4] | Potency [5] | Potency [6] | Potency [7] | Potency [8] | Potency [9]

C=C1C(=O)O[C@H]2C1CCC(C)=C1C(=O)C=C(C)[C@@]12O (stereo partly drawn)
inactive: Potency [1] | Potency [2] | Potency [3] | Potency [4] | Potency [5] | Potency [6] | Potency [7] | Potency [8] | Potency [9]

OC[C@H]1O[C@@H](OC/C=C/c2ccc(O)cc2)[C@H](O)[C@@H](O)[C@@H]1O
inactive: Potency [1] | Potency [2] | Potency [3] | Potency [4] | Potency [5] | Potency [6] | Potency [7] | Potency [8] | Potency [9]

O=C(O)C1=CO[C@@H](O[C@@H]2O[C@H](CO)[C@@H](O)[C@H](O)[C@H]2O)[C@@H]2C(CO)=CC[C@H]12
inactive: Potency [1] | Potency [2] | Potency [3] | Potency [4] | Potency [5] | Potency [6] | Potency [7] | Potency [8] | Potency [9]
